# PubChem BioAssay (NCI)
# The panel holds about 83,000 compounds, 20% with a hit somewhere; the sample as a whole holds those more often.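 In brief: 96-well plates, 48 h treatment, single concentration, percent growth endpoint.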 Active and inactive are the calls of the source. Rule for the calls: active = growth percent below 10; inactive = the rest.
# Tested on: MDA-MB-468 breast
# Experiment: NCI-60 one-dose screen, 48 h (100 = growth as untreated, 0 = no growth, -100 = all killed)
# Details: 10 µM unless noted
row,Compound,growth
1,O=C1OCC2=C1C(c1cccc(F)c1)c1cc3c(cc1N2CCO)OCCO3 (stereo not drawn),-8.31% (active)
2,Cn1cc(-c2nc(-c3c[nH]c4ncc(F)cc34)cs2)c2cccnc21,-0.356% (active)
3,COc1cc(C2C(C#N)=C(N)Oc3cc4c(cc32)OCO4)cc2c1OCO2 (stereo not drawn),-8.15% (active)
